From ChEMBL document CHEMBL3988442, “University of Dundee, Small-Polar-MMV Screening Library” (2021)
Out of some 69,000 compounds screened, about 950 (1.4%) showed an effect of 50% or more. For the sample, strong results were picked, then their nearest neighbours and some compounds at random.

Tested on: Mycobacterium tuberculosis
Test: Cornell M. t heat shock assay; also: in the data most compounds retested in dose-response had high values
Format: functional, organism-based
Set-up: dose or concentration left out as unconfirmed

SMILES | Percent Effect [%]
COc1ccc(CC(=O)N2CCN(c3nccn3C)CC2)cc1.Cl | 6.481
Cc1ncsc1C(=O)NCCn1nc(C2CCNC2)c2cccnc21.Cl (stereo not given) | -3.491
CNC(=O)CN1CC[C@H]2CN(C(=O)c3ccc(C)cc3)C[C@H]2C1.O=C(O)C(F)(F)F | -25.29
COc1cccc(C(=O)N2C[C@H]3CC[C@@H]2CN(Cc2cscn2)C3)c1 | -27.99
CC(NC(=O)NCCCN1CCCC1)c1nncn1C (stereo not given) | -5.961
COCCCNC(=O)Cn1c(C)cc(=O)n2nc(-c3cccs3)nc12 | 14.25
O=C(O)C(F)(F)F.O=C(O)C(F)(F)F.O=C1CC(c2ccncc2)C2(CCN(CC3CC3)CC2)N1 (stereo not given) | -16.85
Cc1noc(C)c1CCC(=O)N1CCN(CCn2cncn2)CC1 | 78.74
Cc1cc(NCCc2nc(C)c[nH]2)nc(-c2ccccc2O)n1 | 7.352
CN(Cc1c(F)cccc1Cl)C(=O)Cn1cnc(C#N)n1 | -1.386
Cc1cc(F)ccc1-c1ccccc1CC1CNCCNC1=O.Cl (stereo not given) | 10.68
CCCC(NC(=O)c1ccccn1)c1nnc2ccccn12 (stereo not given) | -4.17
CCCN1C[C@H]2CC[C@@H]1CN(Cc1ccc(Cn3cccn3)cc1)C2 | 25.45
COCC(=O)N1CCC(=O)N(C2CCCC2)Cc2cc(F)ccc21 | 44.15
CC(NC(=O)c1cccc(CN2CCN(C)CC2)c1)c1ccccn1 (stereo not given) | -15.12
COc1cc(N2C[C@@H]3CC[C@H](C2)N(CC2CCC2)C3=O)ncn1 | -13.86
O=CO.c1cc2nccc(CC3CCCN(Cc4c[nH]cn4)CC3)c2cn1 (stereo not given) | -8.502
CC(C)c1cc(=O)[nH]c(-n2nc(C3CC3)cc2N)n1 | 103
COc1cccc(CN2CCc3nc4ccsc4c(=O)n3CC2)c1.Cl | -5.651
CC1CN(CC2CCCC2)CCN1c1ccc2nncn2n1 (stereo not given) | 85.93
Cc1nc(N(C)C)nc2c1COCC21CCN(CC2CC2)C1.O=C(O)C(F)(F)F (stereo not given) | 4.702
c1ccc(-c2cc(CN3C[C@@H]4CC[C@H](C3)N(CC3CCC3)C4)on2)cc1 | 105.8
Cc1nc(CN2CCCC2c2noc(C3CC3)n2)nc2ccccc12 (stereo not given) | 27.9
Cc1ccc(C(CCNCCCN(C)C)C2CCOC(C)(C)C2)cc1.O=C(O)C(=O)O (stereo not given) | -7.6
CCC(=O)Nc1cccc(OCC(=O)N[C@@H]2C[C@H]3CC[C@@H]2C3)c1 | -8.125
O=C(Cc1cnccn1)N1C[C@H]2CC[C@@H]1CN(Cc1cscn1)C2 | -4.902
Cc1cc(NCCCNc2cccnc2)n2nc(C)c(C)c2n1 | 90.05
O=S(=O)(C1CC1)N1CCc2ncnc(-c3ccsc3)c2CC1 | -2.171

SMILES | Percent Effect [%]
COCCN1CCc2ncnc(NC(C)C)c2CC1.O=C(O)C(F)(F)F | -1.499
COCC(=O)N1CCOCC2(CCN(Cc3cccs3)C2)C1.O=C(O)C(F)(F)F (stereo not given) | -21.04
c1ccc(CCN2CCCC2c2ccnc(Nc3ncccn3)n2)cc1 (stereo not given) | 91.35
Cl.Cl.Cn1cc(C(=O)NCc2cncc3c2CCN(c2ccccn2)C3)cn1 | -14.06
Cc1cc(CN2CCC(CNC(=O)Cc3ccc(F)cc3)C2)[nH]n1 (stereo not given) | -9.663
CC(C)C(=O)Nc1ccc2c(c1)ncn2CC(=O)NCCN(C)C | -3.322
Cc1nc(CN(C)C2CCN(Cc3ccc4ccccc4n3)C2)no1 (stereo not given) | 86.18
Cn1cc(CN2CCCC23CCN(C(=O)c2ccccn2)CC3)cn1.O=C(O)C(F)(F)F | -28.64
CC(C)CCN1C[C@H]2C[C@H](C(=O)NCC(C)C)[C@@H](C1)O2.O=C(O)C(F)(F)F | 22.63
CN(Cc1cccc2cccnc12)C1CCS(=O)(=O)C1.O=C(O)CC(O)(CC(=O)O)C(=O)O (stereo not given) | -10.77
Cc1noc(NC(=O)c2ccc(C#N)cc2)n1 | 69.42
Cc1ccccc1C(C)N(C)Cc1nc2c(cnn2C)c(=O)[nH]1 (stereo not given) | -10.61
CCOCC1CN(C(=O)c2cscn2)Cc2cn(C)nc21.O=C(O)C(F)(F)F (stereo not given) | -37.83
CC(C)OCc1ncn2c1CN(Cc1ccc(F)cc1)CCC2.O=C(O)C(F)(F)F | -13.8
c1ncn(CC2CCCN2Cc2cn3ccsc3n2)n1 (stereo not given) | -23.29
O=C(O)C(F)(F)F.O=C(O)C(F)(F)F.O=C(O)C(F)(F)F.c1ccc(CN2CCC3(CC2)CCN(Cc2cccs2)C3)nc1 | -44.21
CCc1noc(CN2CCN(C(=O)c3ccccn3)CC2)n1 | 7.072
CCc1c(C)nc(SCc2ccccn2)[nH]c1=O | 33.29
CCCn1cc(-c2cc(-c3cnc(OC)nc3)c(C#N)c(N)n2)c(C)n1 | 100.5
CC(C)Cc1nc(-c2ccnc(N3CCNCC3)n2)no1.Cl.Cl | -11.54
Fc1ccc(CN[C@@H]2COC[C@H]2c2ccc(F)cc2)cc1.O=C(O)CC(O)(CC(=O)O)C(=O)O | 2.118
Cc1ccc(C(=O)N2CCc3c(CNc4ncccn4)cncc3C2)o1.Cl | -7.52
Cc1noc(C)c1CN1CCO[C@H]2CN(Cc3nccn3C)C[C@H]21.O=C(O)C(F)(F)F.O=C(O)C(F)(F)F | -6.105
CCOC(=O)CNC(=O)C1OC(c2ccccc2)=NN1C(C)=O (stereo not given) | 54.14
CCc1n[nH]c(C(=O)NCCn2nccc2C)c1C | 66.56
CCOCC1CN(Cc2ccco2)Cc2nccn2C1.O=C(O)C(F)(F)F (stereo not given) | -9.1
COc1ccc(C2=CNC(C(F)(F)F)=CC2N)cc1 (stereo not given) | 1.706
